Assay results published in the supplement of paper PMC12067926.
Unmarked numbers belong to inactive results.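 How the source made its calls: active = growth AUC significantly below the DMSO wells by Dunnett test; inactive = the rest.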

Key:
Assay in all cases: relative growth (AUC of 72 h growth curve relative to DMSO control, dAUC) (ratio); higher = more growth (less inhibition), active = hit call of the paper
Conditions in all cases: 20 µM
Community 7 = tested on: Community 7
Outline: (§1)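 Relative growth (dAUC) is the spline-integrated area under the growth curve divided by the mean of the DMSO-only control wells. Cultures were isolates from Icelandic stream sediments and Silwood Park soil, plus whole sediment communities, grown to carrying capacity in Luria–Bertani medium and diluted 1:100 into 96-well plates containing each chemical at 20 µM (1% DMSO). A600 was read hourly for 72 h on a plate reader, with brief shaking before each read, and values were averaged over three biological replicates.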

Community 8 = tested on: Community 8
Outline: as §1

Community 9 = tested on: Community 9
Outline: as §1

[1] = tested on: Flavobacterium 1 (Flavobacterium glaciei)
Outline: as §1

[2] = tested on: Flavobacterium 2 (Flavobacterium succinicans)
Outline: as §1

[3] = tested on: Hymenobacter 1 (Hymenobacter glaciei)
Outline: as §1

[4] = tested on: Microbacterium 1 (Microbacterium arborescens)
Outline: as §1

[5] = tested on: Neobacillus 1 (Neobacillus soli)
Outline: as §1

[6] = tested on: Oryzobacter 1 (Oryzobacter terrae)
Outline: as §1

[7] = tested on: Paenibacillus 1 (Paenibacillus castaneae)
Outline: as §1

## O=C(NC(=O)c1c(F)cccc1F)Nc1ccc(Cl)cc1
Community 7
  relative growth: 0.985
Community 8
  relative growth: 1.06
Community 9
  relative growth: 1.05
[1]
  relative growth: 0.844
[2]
  relative growth: 0.949
[3]
  relative growth: 0.917
[4]
  relative growth: 1.03
[5]
  relative growth: 0.942
[6]
  relative growth: 1.04
[7]
  relative growth: 0.957

## N#Cc1cc(Br)c(O)c(Br)c1
Community 7
  relative growth: 1.07
Community 8
  relative growth: 1.05
Community 9
  relative growth: 1.08
[1]
  relative growth: 1.02
[2]
  relative growth: 0.951
[3]
  relative growth: 0.861
[4]
  relative growth: 1.05
[5]
  relative growth: 0.842
[6]
  relative growth: 0.742 (active)
[7]
  relative growth: 1.16

## CN1COCN(Cc2cnc(Cl)s2)/C1=N\[N+](=O)[O-]
Community 7
  relative growth: 0.896
Community 8
  relative growth: 1.02
Community 9
  relative growth: 1.06
[1]
  relative growth: 1.02
[2]
  relative growth: 0.975
[3]
  relative growth: 0.998
[4]
  relative growth: 0.974
[5]
  relative growth: 1.01
[6]
  relative growth: 0.955
[7]
  relative growth: 0.945

## COCc1cnc(C2=NC(C)(C(C)C)C(=O)N2)c(C(=O)O)c1 (stereo not given)
Community 7
  relative growth: 1.14
Community 8
  relative growth: 0.983
Community 9
  relative growth: 0.959
[1]
  relative growth: 0.978
[2]
  relative growth: 1
[3]
  relative growth: 1.02
[4]
  relative growth: 1.02
[5]
  relative growth: 0.961
[6]
  relative growth: 1.05
[7]
  relative growth: 0.966

## CS(=O)(=O)c1cc(C(F)(F)F)ccc1C(=O)c1cnoc1C1CC1
Community 7
  relative growth: 0.983
Community 8
  relative growth: 1.02
Community 9
  relative growth: 1.09
[1]
  relative growth: 1.01
[2]
  relative growth: 1.07
[3]
  relative growth: 1.04
[4]
  relative growth: 1.02
[5]
  relative growth: 1.06
[6]
  relative growth: 0.94
[7]
  relative growth: 1.13

## Fc1ccc([C@]2(Cn3cncn3)O[C@H]2c2ccccc2Cl)cc1 (racemic)
Community 7
  relative growth: 1.15
Community 8
  relative growth: 1.04
Community 9
  relative growth: 0.984
[1]
  relative growth: 0.944
[2]
  relative growth: 0.938
[3]
  relative growth: 0.943
[4]
  relative growth: 1.01
[5]
  relative growth: 0.963
[6]
  relative growth: 1.13
[7]
  relative growth: 0.92

## COC(=O)N(OC)c1ccccc1COc1ccn(-c2ccc(Cl)cc2)n1
Community 7
  relative growth: 1.11
Community 8
  relative growth: 1.04
Community 9
  relative growth: 1.09
[1]
  relative growth: 0.969
[2]
  relative growth: 0.979
[3]
  relative growth: 1.08
[4]
  relative growth: 0.98
[5]
  relative growth: 1.03
[6]
  relative growth: 1.17
[7]
  relative growth: 0.944

## O=C(NC(=O)c1c(F)cccc1F)Nc1ccc(OC(F)(F)C(F)OC(F)(F)F)c(Cl)c1 (stereo not given)
Community 7
  relative growth: 1.11
Community 8
  relative growth: 0.997
Community 9
  relative growth: 0.925
[1]
  relative growth: 0.951
[2]
  relative growth: 0.969
[3]
  relative growth: 0.944
[4]
  relative growth: 1.05
[5]
  relative growth: 0.888
[6]
  relative growth: 0.958
[7]
  relative growth: 0.957

## C[N+]1(C)CCCCC1
Community 7
  relative growth: 0.992
Community 8
  relative growth: 0.99
Community 9
  relative growth: 1.06
[1]
  relative growth: 1.03
[2]
  relative growth: 1.03
[3]
  relative growth: 1.08
[4]
  relative growth: 0.951
[5]
  relative growth: 1
[6]
  relative growth: 1.06
[7]
  relative growth: 1

## CC1=NNC(=O)N(/N=C/c2cccnc2)C1
Community 7
  relative growth: 0.897
Community 8
  relative growth: 0.918
Community 9
  relative growth: 1.2
[1]
  relative growth: 1.04
[2]
  relative growth: 1.05
[3]
  relative growth: 1.12
[4]
  relative growth: 1
[5]
  relative growth: 1.16
[6]
  relative growth: 1.01
[7]
  relative growth: 1.06

## CCCCN(CCCC)SN(C)C(=O)Oc1cccc2c1OC(C)(C)C2
Community 7
  relative growth: 1.13
Community 8
  relative growth: 1.01
Community 9
  relative growth: 0.884
[1]
  relative growth: 0.925
[2]
  relative growth: 0.985
[3]
  relative growth: 1.13
[4]
  relative growth: 1.01
[5]
  relative growth: 0.952
[6]
  relative growth: 1.2
[7]
  relative growth: 1.12

## COC(=O)NC(=S)Nc1ccccc1NC(=S)NC(=O)OC
Community 7
  relative growth: 1.03
Community 8
  relative growth: 0.993
Community 9
  relative growth: 1.05
[1]
  relative growth: 1.08
[2]
  relative growth: 0.993
[3]
  relative growth: 0.952
[4]
  relative growth: 1
[5]
  relative growth: 1.01
[6]
  relative growth: 0.947
[7]
  relative growth: 0.934

## CCOP(=S)(OCC)Oc1cc(C)nc(C(C)C)n1
Community 7
  relative growth: 1.1
Community 8
  relative growth: 0.976
Community 9
  relative growth: 0.912
[1]
  relative growth: 0.913
[2]
  relative growth: 0.909
[3]
  relative growth: 0.975
[4]
  relative growth: 0.969
[5]
  relative growth: 0.943
[6]
  relative growth: 1.09
[7]
  relative growth: 0.922

## Cc1nc(N(C)C)nc(OC(=O)N(C)C)c1C
Community 7
  relative growth: 1.12
Community 8
  relative growth: 0.951
Community 9
  relative growth: 0.938
[1]
  relative growth: 0.924
[2]
  relative growth: 0.965
[3]
  relative growth: 0.864
[4]
  relative growth: 0.988
[5]
  relative growth: 0.928
[6]
  relative growth: 0.936
[7]
  relative growth: 0.942

## CCCCc1c(C)nc(NCC)nc1OS(=O)(=O)N(C)C
Community 7
  relative growth: 1.04
Community 8
  relative growth: 1.05
Community 9
  relative growth: 0.969
[1]
  relative growth: 0.978
[2]
  relative growth: 0.904
[3]
  relative growth: 1.06
[4]
  relative growth: 1.02
[5]
  relative growth: 0.963
[6]
  relative growth: 1.09
[7]
  relative growth: 0.906

## O=[N+]([O-])/N=C1\NCCN1Cc1ccc(Cl)nc1
Community 7
  relative growth: 1.11
Community 8
  relative growth: 1.05
Community 9
  relative growth: 1.07
[1]
  relative growth: 0.997
[2]
  relative growth: 1.07
[3]
  relative growth: 1.14
[4]
  relative growth: 1
[5]
  relative growth: 1.06
[6]
  relative growth: 0.944
[7]
  relative growth: 1.15

## CC1(C)[C@H](C(=O)O[C@H](C#N)c2cccc(Oc3ccccc3)c2)[C@@H]1C=C(Br)Br
Community 7
  relative growth: 1.07
Community 8
  relative growth: 1.06
Community 9
  relative growth: 1.05
[1]
  relative growth: 1.08
[2]
  relative growth: 1.02
[3]
  relative growth: 1.06
[4]
  relative growth: 1.03
[5]
  relative growth: 1.1
[6]
  relative growth: 1.08
[7]
  relative growth: 0.958

## Cc1cccc2sc3nncn3c12
Community 7
  relative growth: 1.05
Community 8
  relative growth: 1.01
Community 9
  relative growth: 0.899
[1]
  relative growth: 1.01
[2]
  relative growth: 0.95
[3]
  relative growth: 0.996
[4]
  relative growth: 1.05
[5]
  relative growth: 0.969
[6]
  relative growth: 1.05
[7]
  relative growth: 0.943

## O=C(O)CNCP(=O)(O)O
Community 7
  relative growth: 1.06
Community 8
  relative growth: 1.04
Community 9
  relative growth: 1.04
[1]
  relative growth: 0.964
[2]
  relative growth: 1.02
[3]
  relative growth: 1.11
[4]
  relative growth: 1.05
[5]
  relative growth: 1.04
[6]
  relative growth: 1.02
[7]
  relative growth: 0.969

## N#CC(CCc1ccc(Cl)cc1)(Cn1cncn1)c1ccccc1 (stereo not given)
Community 7
  relative growth: 0.96
Community 8
  relative growth: 0.951
Community 9
  relative growth: 0.939
[1]
  relative growth: 0.846
[2]
  relative growth: 0.856
[3]
  relative growth: 0.861
[4]
  relative growth: 0.909
[5]
  relative growth: 0.905
[6]
  relative growth: 1.02
[7]
  relative growth: 0.947

## CO/C=C(/C(=O)OC)c1ccccc1COc1cccc(C(F)(F)F)n1
Community 7
  relative growth: 1.04
Community 8
  relative growth: 1
Community 9
  relative growth: 0.987
[1]
  relative growth: 0.911
[2]
  relative growth: 0.962
[3]
  relative growth: 1.06
[4]
  relative growth: 0.997
[5]
  relative growth: 1.01
[6]
  relative growth: 0.944
[7]
  relative growth: 1.01

## CCC(CC)Nc1c([N+](=O)[O-])cc(C)c(C)c1[N+](=O)[O-]
Community 7
  relative growth: 1.03
Community 8
  relative growth: 1.02
Community 9
  relative growth: 0.884
[1]
  relative growth: 1.03
[2]
  relative growth: 0.957
[3]
  relative growth: 0.926
[4]
  relative growth: 1.04
[5]
  relative growth: 0.918
[6]
  relative growth: 1.1
[7]
  relative growth: 0.933

## COc1ccc(C(=CC(=O)N2CCOCC2)c2ccc(Cl)cc2)cc1OC (mixture of isomers)
Community 7
  relative growth: 0.947
Community 8
  relative growth: 0.986
Community 9
  relative growth: 1.03
[1]
  relative growth: 1.07
[2]
  relative growth: 0.979
[3]
  relative growth: 1.05
[4]
  relative growth: 1.03
[5]
  relative growth: 1.02
[6]
  relative growth: 1.12
[7]
  relative growth: 0.961

## O=C1C2CC=CCC2C(=O)N1SC(Cl)(Cl)Cl (stereo not given)
Community 7
  relative growth: 0.95
Community 8
  relative growth: 0.794
Community 9
  relative growth: 0.473 (active)
[1]
  relative growth: 0.948
[2]
  relative growth: 0.9
[3]
  relative growth: 0.968
[4]
  relative growth: 1
[5]
  relative growth: 0.917
[6]
  relative growth: 0.991
[7]
  relative growth: 1.06

## CCCC1COC(Cn2cncn2)(c2ccc(Cl)cc2Cl)O1 (stereo not given)
Community 7
  relative growth: 1.08
Community 8
  relative growth: 1
Community 9
  relative growth: 0.862
[1]
  relative growth: 0.937
[2]
  relative growth: 0.856
[3]
  relative growth: 0.937
[4]
  relative growth: 1.01
[5]
  relative growth: 0.88
[6]
  relative growth: 1.1
[7]
  relative growth: 0.935

## CCc1cccc(C)c1N(C(=O)CCl)[C@@H](C)COC
Community 7
  relative growth: 1.12
Community 8
  relative growth: 1.05
Community 9
  relative growth: 0.948
[1]
  relative growth: 0.984
[2]
  relative growth: 0.967
[3]
  relative growth: 1.04
[4]
  relative growth: 1.04
[5]
  relative growth: 0.981
[6]
  relative growth: 1.06
[7]
  relative growth: 0.974
